Tests used:
Assay in all cases: fraction of edited reads among all mapped reads; higher = more Cas9 editing
Conditions in all cases: mESC; 2uM; 72 h treatment, harvest day 5
[1] = compound: CC(=O)O/N=C1\C(=O)N(Cc2cc(Cl)ccc2Cl)c2ccc(Cl)cc21
[2] = compound: CC(C)(C#N)c1ccc(N2C(=O)OCc3cnc4ccc(-c5cnc6ccccc6c5)cc4c32)cc1
[3] = compound: CCCCOc1c(C(=O)c2c(F)cc(C)cc2F)c[nH]c2nncc1-2
[4] = compound: CCN1CCN(CC(=O)Nc2ccc(-c3cccc4c(=O)cc(N5CCOCC5)oc34)c3sc4ccccc4c23)CC1
[5] = compound: CCc1c2c(nc3ccc(OC(=O)N4CCC(N5CCCCC5)CC4)cc13)-c1cc3c(c(=O)n1C2)COC(=O)[C@]3(O)CC [Irinotecan HCl Trihydrate]
[6] = compound: CCn1c(=O)c(-c2ccc(Cl)cc2Cl)cc2cnc(Nc3ccc(N4CCNCC4)c(F)c3)nc21
[7] = compound: CNc1ccc([N+](=O)[O-])c(Nc2ccc3[nH]ncc3c2)n1
Rifapentine = compound: CO[C@H]1/C=C/O[C@@]2(C)Oc3c(C)c(O)c4c(O)c(c(/C=N/N5CCN(C6CCCC6)CC5)c(O)c4c3C2=O)NC(=O)/C(C)=C\C=C\[C@H](C)[C@H](O)[C@@H](C)[C@@H](O)[C@@H](C)[C@H](OC(C)=O)[C@@H]1C [Rifapentine]
[8] = compound: COc1ccccc1-c1cc(Nc2cccc(CS(N)(=O)=O)c2)ncn1
[9] = compound: C[C@@H]1CN(CC(=O)Nc2ccc3c(c2)Cc2cccc(-c4cc(=O)cc(N5CCOCC5)o4)c2S3)C[C@H](C)O1

Row | Target | fraction of edited reads among all mapped reads [1] | fraction of edited reads among all mapped reads [2] | fraction of edited reads among all mapped reads [3] | fraction of edited reads among all mapped reads [4] | fraction of edited reads among all mapped reads [5] | fraction of edited reads among all mapped reads [6] | fraction of edited reads among all mapped reads [7] | fraction of edited reads among all mapped reads (Rifapentine) | fraction of edited reads among all mapped reads [8] | fraction of edited reads among all mapped reads [9]
1 | 44.0 (DMSO control at this site: 1-bp insertion 0.181, MH deletion 0.512, edited 0.123) ACACATACCTTCTTCGAGGCAGCCAGCATGATGAGACAGGTCTCCCACAAACACATCGTGT | 0.149 | 0.14 | 0.157 | 0.0618 | 0.202 | 0.138 | 0.17 | 0.251 | 0.195 | 0.111
2 | 42.0 (DMSO control at this site: 1-bp insertion 0.145, MH deletion 0.655, edited 0.132) GGGCTAAACCTATGAGCACAGTAGAACTAAGGGTGGGTGGTGTAGCTAAAGAACTTGACCA | 0.151 | 0.153 | 0.161 | 0.0618 | 0.191 | 0.139 | 0.184 | 0.27 | 0.187 | 0.0909
3 | 25.0 (DMSO control at this site: 1-bp insertion 0.017, MH deletion 0.774, edited 0.143) GGGCCTGAATGGTGTGGACATCTACTCGCTGGTGAGCTGGTGACTGAAAACATTCAGTGGC | 0.18 | 0.183 | 0.184 | 0.0836 | 0.211 | 0.167 | 0.199 | 0.306 | 0.205 | 0.0682
4 | 4.0 (DMSO control at this site: 1-bp insertion 0.146, MH deletion 0.523, edited 0.125) ACGCCTTAGTGCACGAGTGACGGGATAATGTGGTCTCAGGTAATTGATAGGCTTCCAACTT | 0.157 | 0.149 | 0.155 | 0.0719 | 0.194 | 0.136 | 0.182 | 0.243 | 0.188 | 0.0881
5 | 35.0 (DMSO control at this site: 1-bp insertion 0.01, MH deletion 0.72, edited 0.098) CCACTTTTAGAGAGGGTGAAAATCATCAGTTATCATCAGGGCAACAAATTGCTTTCTCCTA | – | 0.143 | – | 0.0527 | 0.166 | 0.111 | 0.148 | 0.208 | 0.151 | 0.0395
6 | 15.0 GCGCCTCCAATGACCCAGTGGGATCCTACTCCATAATGGGATCCTGGGGATTCCTCGCTCC | 0.105 | 0.0725 | – | – | – | – | – | 0.107 | – | –
7 | 7.0 (DMSO control at this site: 1-bp insertion 0.128, MH deletion 0.374, edited 0.098) TACTCAACCGAGACCTACGCGAACCGAAATCGTATGCCGGTGCGCAAGCAGGGCTGGCGTC | 0.117 | 0.115 | 0.118 | 0.0615 | 0.161 | 0.0955 | 0.135 | 0.19 | 0.126 | 0.0557
8 | 43.0 (DMSO control at this site: 1-bp insertion 0.134, MH deletion 0.714, edited 0.104) AGTTTAACTTACTCCGGCCAAAAAAGAACTGCACCTCTGGAGCGGGTTAGTGGTGGTGGTA | 0.15 | 0.143 | 0.151 | 0.0617 | 0.184 | 0.119 | 0.164 | 0.218 | – | 0.0771
9 | 1.0 (DMSO control at this site: 1-bp insertion 0.521, MH deletion 0.323, edited 0.141) GTGTCACAGTGCACGAGTGACGGGATAATGTGCTGACAGGTAATTGATAGGCTTCCAACTT | 0.144 | 0.154 | 0.163 | 0.0521 | 0.194 | 0.145 | 0.207 | 0.256 | 0.203 | 0.152
10 | 18.0 (DMSO control at this site: 1-bp insertion 0.114, MH deletion 0.789, edited 0.094) GCGCAAGTGCATAAGTTTTTCTTAAGGCGTGCCTTTAAGGCGTGCCTTTGTCGGTCCTGGA | 0.103 | 0.109 | 0.105 | 0.064 | 0.111 | 0.0889 | 0.116 | 0.175 | 0.122 | 0.0564
11 | 3.0 (DMSO control at this site: 1-bp insertion 0.109, MH deletion 0.149, edited 0.09) TGCTAGCGCCCCCACAAAGCGGACCAGCCAGCACTATAGGGAATAAGGCCAACTTGCACCC | 0.101 | 0.0887 | 0.115 | 0.0444 | 0.124 | 0.099 | 0.103 | 0.178 | 0.123 | 0.0619
12 | 29.0 (DMSO control at this site: 1-bp insertion 0.084, MH deletion 0.745, edited 0.133) TTGATGAACTTCCTCTTCTTCTCATGTCTCCGGTCTCCGGTAGGCCACGTGCATGGCCACT | 0.166 | 0.157 | 0.153 | 0.073 | 0.196 | 0.142 | 0.167 | 0.256 | 0.172 | 0.0736
13 | 38.0 (DMSO control at this site: 1-bp insertion 0.063, MH deletion 0.487, edited 0.17) GGGCTGGGTGCTAAAATGAGGAGCTCCAAGAAGACTGAGGTGAACCTGGAGGCCCCTGAGC | 0.178 | 0.169 | 0.188 | 0.0737 | 0.243 | 0.147 | 0.206 | 0.26 | 0.204 | 0.107
14 | 39.0 (DMSO control at this site: 1-bp insertion 0.328, MH deletion 0.371, edited 0.204) CTGCACAGTCACTTAGGATAGGAGAAGATGATGTATAGGGTTTAGTGGGAGATGTTGCAAG | 0.191 | 0.182 | 0.214 | 0.0792 | 0.252 | 0.192 | 0.223 | 0.335 | 0.248 | 0.191
15 | 45.0 (DMSO control at this site: 1-bp insertion 0.017, MH deletion 0.666, edited 0.101) TTACACAGCATGAACTGCTAGGTGATGATGTCAGATTCGGTTTTACTAACTTCTCCAAAAA | 0.115 | 0.112 | 0.119 | 0.0494 | 0.153 | 0.113 | 0.133 | 0.203 | 0.144 | 0.0499
16 | 32.0 (DMSO control at this site: 1-bp insertion 0.03, MH deletion 0.85, edited 0.898) AGAAGTCCAGGATCAGGGGGACTGGGGTCGGGAGGGTGGGGCAGGAAGGAAGCCAGAATCA | 0.893 | 0.917 | 0.893 | 0.793 | 0.944 | 0.929 | 0.921 | 0.946 | 0.934 | 0.841
17 | 20.0 (DMSO control at this site: 1-bp insertion 0.349, MH deletion 0.138, edited 0.084) TACAGGTGTAGACTGGTTACGTGGCTGCGGAATTGACTGGTTACGTGGCTGCGGAATTTTG | 0.0924 | 0.0867 | 0.0976 | 0.0384 | 0.115 | 0.0929 | 0.1 | 0.133 | 0.147 | 0.103
18 | 41.0 (DMSO control at this site: 1-bp insertion 0.022, MH deletion 0.754, edited 0.115) AAAGAGACAGCAGGTATGAATCCATCTTCCTGACCCTTGGGACCAGCCGGGGCAGTGAAGC | 0.135 | 0.15 | 0.152 | 0.0542 | 0.19 | 0.126 | 0.162 | 0.23 | 0.171 | 0.0671
